# IMPase inh: membrane-permeable compound that blocks inositol monophosphatase | 120,000 tested, under 10 active | inhibition (IP1 accumulation), % at 46.1 µM | CHO-M1 cells, IP1 accumulation, HTRF TR-FRET ratio | P97697; active = well fitted curve in the direction sought with a large enough effect in the signal ratio, not every such curve was filed as active; inconclusive = small, poorly fitted or top-dose-only effect, or a change in a side signal; inactive = no such curve, though single readings can be large or run the other way; the % refers to the signal ratio;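 note: cells stimulated with carbachol in lithium chloride buffer; plate controls were DMSO basal wells for no effect and reference inhibitor wells for full effect; higher means more IMPase inhibition seen as more IP1 and lower FRET ratio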
#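 Elevated IP1 in lysates lowers TR-FRET signal (665/620 ratio and 620 channel reported). Cells were CHO-M1, given carbachol (50 uM as added) plus 50mM LiCl, pH 7.4, 30 min, 37C; compounds titrated up to 46 uM; AC50 by Hill equation.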
# ALDH1A1 inh-1: ALDH1A1 (human) enzyme inhibition | Purified ALDH1A1, NADH fluorescence, propionaldehyde substrate | Potency, µM (titrated, usually from 75.3 µM), without a hit: at the highest dose activity, negative = inhibition, most hits filed as inhibitors | AID 1030 | P00352 | hit rate 7.3% among 220,000;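 note: potency is the fitted concentration of half-maximal effect; plate controls were no enzyme wells and a reference inhibitor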
# Target sequence (P00352 whole entry, looked up): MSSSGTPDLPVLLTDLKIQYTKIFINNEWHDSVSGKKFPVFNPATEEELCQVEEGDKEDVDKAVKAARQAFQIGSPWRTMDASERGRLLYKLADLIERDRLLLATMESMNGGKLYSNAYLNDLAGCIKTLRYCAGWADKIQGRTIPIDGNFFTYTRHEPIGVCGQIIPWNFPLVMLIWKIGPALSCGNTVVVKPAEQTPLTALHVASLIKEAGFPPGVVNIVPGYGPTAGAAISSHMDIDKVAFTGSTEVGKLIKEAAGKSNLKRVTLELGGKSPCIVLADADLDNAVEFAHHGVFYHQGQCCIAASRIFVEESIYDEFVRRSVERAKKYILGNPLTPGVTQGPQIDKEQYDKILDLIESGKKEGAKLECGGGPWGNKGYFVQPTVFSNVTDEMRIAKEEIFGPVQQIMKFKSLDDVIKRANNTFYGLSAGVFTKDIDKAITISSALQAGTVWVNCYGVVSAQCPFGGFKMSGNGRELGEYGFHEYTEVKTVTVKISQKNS
# HPGD block: HPGD (human) dehydrogenase inhibition; hit rate 4.3% among 150,000; Potency, µM, for inactives: at the top dose activity change, negative = inhibition, actives largely listed as inhibitors; purified HPGD, NADH fluorescence kinetic, PGE2 substrate; P15428; note: potency is the fitted concentration of half-maximal effect; % is set by controls: 0 for no effect and ±100 for the full control effect
#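 NADH formation kinetics: reaction with 30 uM PGE2 and 1 mM NAD+ (final), 20 nM enzyme, Tris-HCl pH 8 with Tween 20, after 15 min compound preincubation at room temperature. Fluorescence change, last versus first of five reads.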
# ALDH1A1 inh-2: Blocks ALDH1A1 NADH production, follow-up; shares compounds with ALDH1A1 inh-1; purified ALDH1A1, NADH fluorescence, propionaldehyde/NAD+; Potency, µM (doses to about 57.1 µM), for the others: at the highest dose activity change, negative = inhibition, most hits filed as inhibitors; hit rate 90% among 90; AID 493210; calls by dose curve
# Numbers without * were called inactive; ? = inconclusive; / = no result given; [ ] = another dose, or the depositor's remark. Rows were chosen to be rich in hits. Some 9% of all compounds tested hit in one or more screens of this group. Unless noted, calls come from the whole dose curve; as a rule, active = well fitted inhibition curve with a large enough effect (not every such curve was filed as active); inconclusive = small, poorly fitted or top-dose-only effect, or another doubt; inactive = no such curve, though single readings can be large or run the other way.
SMILES,IMPase inh,ALDH1A1 inh-1,HPGD block,ALDH1A1 inh-2
CC1=C(C(=O)OCc2ccccc2)C(/C=C/c2ccccc2)NC(=S)N1 (stereo not given),2,0.2µM*,-28%,0.2µM*
CC[C@H](C)[C@H](NC(=O)OCC1c2ccccc2-c2ccccc21)C(=O)O,-5,0.45µM*,-3%,1µM*
Cc1ccc(S(=O)(=O)/C(C#N)=C/c2c[nH]c3ccccc23)cc1,13,8%,-7%,/
CC1(C)CC(=O)CC(C2(O)C(=O)N(Cc3ccccc3)c3ccccc32)O1 (stereo not given),8,0.063µM*,-23%,0.32µM*
OC/C=C/c1ccc(O)c(O)c1,/,?,-6%,/
O=C(CCCc1nc2ccccc2s1)N1CCN(S(=O)(=O)c2cccs2)CC1,?,?,-17%,/
Cc1ccc(NCCC(=O)c2cccc([N+](=O)[O-])c2)c(C)c1,?,0.13µM*,-19%,0.4µM*
COc1ccc(NC(=S)N2CCN(c3ccc([N+](=O)[O-])cc3)CC2)cc1OC,/,4%,/,/
Cc1ccc(NC(=O)c2cc(NC(=O)c3ccco3)ccc2N2CCOCC2)cc1,9,?,-14%,/
O=C(Cn1nc(-c2ccccc2Cl)ccc1=O)Nc1ccccc1-c1ccccc1,/,0%,/,/
O=C(CSc1cccs1)Nc1cccc2ccccc12,7,28%,-8%,/
COc1ccc(C2SCC(=O)N2CC23CC4CC(CC(C4)C2)C3)cc1 (stereo not given),12,?,-11%,/
O=C(N[C@@H](Cc1ccccc1)C(=O)CCl)OCc1ccccc1,9,0.35µM*,11µM*,0.25µM*
Cc1c(N=Cc2ccncc2)c(=O)n(-c2ccccc2)n1C,-4,?,-13%,/
Cn1c(=O)c(=O)n(C)c2cc(S(=O)(=O)N3CCc4ccccc43)ccc21,7,3%,-6%,/
COc1ccc(CCNC(=S)Nc2cccc(C)c2)cc1,-6,-13%,-6%,/
CCOC(=O)N1CCN(Cc2nc3c(c(=O)n(C)c(=O)n3C)n2CCCc2ccccc2)CC1,12,0.63µM*,3%,0.63µM*
CC(C)CCCNc1nc(N2CCOCC2)nc(N2CCOCC2)n1,5,0%,-3%,/
Cc1ccc(N2C(=O)c3ccc(C(=O)N4CCOCC4)cc3C2=O)cc1C,?,?,-5%,/
Cc1cccc(-n2c(SCc3ccc(C#N)cc3)nnc2-c2c[nH]c3ccccc23)c1,/,-6%,-2%,/
CC1CC(=O)C2=C(C1)Nc1ccccc1N=C2 (stereo not given),8,19%,-4%,/
COC(=O)[C@H]1C[C@@H]1[C@H](NS(=O)(=O)c1ccc(-c2ccccc2)cc1)c1ccccc1,/,-2%,-12%,/
COCCn1c(=O)[nH]c(=O)c2c1nc(-c1cc(Br)c3c(c1)OCO3)n2Cc1ccccc1,/,0.11µM*,/,0.079µM*
Cc1nnc(SCC(=O)N2c3ccccc3CC2C)s1 (stereo not given),-2,9%,-1%,/
Cc1noc(C)c1S(=O)(=O)N(CC(=O)N1CCCCCC1)c1ccc(C(C)C)cc1,6,?,-9%,/
SMILES,IMPase inh,ALDH1A1 inh-1,HPGD block,ALDH1A1 inh-2
COc1cccc(O)c1O,/,0.45µM*,16µM*,1.6µM*
COc1ccc(OC)c(-n2nnnc2SCC(=O)Nc2ccc3c(c2)OCCO3)c1,3,0.063µM*,/,0.1µM*
N=C1C(=O)OCC1c1ccccc1NC(=O)Nc1ccccc1 (stereo not given),/,-5%,/,/
O=C(COC(=O)/C=C/c1ccco1)NCc1ccco1,/,-11%,/,/
C/C(=N\Nc1ccc(Cl)cc1)c1ccccn1,6,?,-15%,/
CC1=C(C(=O)OCC(C)C)C(c2cccs2)NC(=S)N1 (stereo not given),4,0.13µM*,/,0.25µM*
COC(=O)CNC(=O)COC(=O)/C=C/c1ccc(F)cc1,/,11%,/,/
CCOC(=O)N1CCN(Cc2nc3c(c(=O)n(C)c(=O)n3C)n2Cc2ccccc2C)CC1,11,0.25µM*,-9%,0.35µM*
CCOC(=O)c1ccc(NC(=O)NC2CCN(CC(=O)NCc3ccc4c(c3)OCO4)CC2)cc1,1,-3%,-4%,/
CN(Cc1ccccc1)Cc1nc2c(c(=O)n(C)c(=O)n2C)n1CCCc1ccccc1,25,0.71µM*,-5%,0.56µM*
CCOC(=O)CCCSc1nc2sc(C)c(C)c2c(=O)[nH]1,9,1%,?,/
COC(=O)c1ccc(Oc2nc3c(c(=O)n(C)c(=O)n3C)n2CCC(C)C)cc1,4,0.045µM*,-18%,0.1µM*
COc1ccc(CNC(=O)c2ccc(C(C)(C)C)cc2)cc1,/,9%,/,/
COC(=O)c1sccc1NC(=O)CSc1nnnn1-c1ccccc1C,7,0.56µM*,?,0.79µM*
CCOc1ccc(NC(=O)C2CC(C)=C(C)CC2C(=O)O)cc1 (stereo not given),5,2%,-8%,/
O=C1c2ccccc2C(Nc2ccc(Cl)cn2)N1c1cccnc1 (stereo not given),4,-7%,-7%,/
Cc1ccc(C(=O)NNC(=O)CSc2nnc(-c3ccccc3)n2Cc2ccccc2)cc1,/,-4%,-7%,/
COc1ccc(-c2cc(=O)c3c(O)c(OC)c(OC)c(OC)c3o2)cc1,/,0.11µM*,-11%,0.63µM*
S=C(NCCc1ccccc1)NCCc1ccccc1,/,-7%,-2%,/
CCOc1cc(-c2cc(-c3ccc(C)cc3)nc(N)c2C#N)ccc1O,8,-11%,-24%,/
CC1CC(C)(C)NC(=O)O1 (stereo not given),-12,-8%,-2%,/
COc1ccccc1-n1nnnc1SCC(=O)Nc1cc(C)on1,6,0.71µM*,-8%,0.89µM*
Cc1ccc(Cn2c(CN3CCN(C(=O)c4ccco4)CC3)nc3c2c(=O)n(C)c(=O)n3C)cc1,2,0.16µM*,-11%,0.5µM*
CCOC(=O)N1CCN(Cc2nc3c(c(=O)n(C)c(=O)n3C)n2CCC(C)C)CC1,1,0.22µM*,-16%,0.18µM*
CCOC(=O)OCC,/,?,-11%,/
CCn1c2ccccc2c2cc(CN3CCN(Cc4ccccc4Cl)CC3)ccc21,0,/,/,/
Cc1cc(C)c(C)c(OCC(=O)NCC2CCCO2)c1 (stereo not given),-15,-2%,?,/
O=C(O)[C@H]1CC=CC[C@@H]1C(=O)Nc1cccc(O)c1,/,0%[13.5 µM],-8%,/
COc1ccc(C)cc1NC(=O)CN1CCN(S(=O)(=O)c2ccc(Cl)cc2)CC1,10,0.32µM*,-10%,0.14µM*
COc1ccc(NC(=O)N2CC[C@@]3(CCCN(C(=O)c4ccco4)C3)C2)cc1,/,-7%,0%,/

# Source: PubChem BioAssay (National Center for Advancing Translational Sciences (NCATS))
